In the library only some 9.5% were active in any assay of this set; here they are far more common.
NS1 function inh: qHTS Assay for Inhibitors of Influenza NS1 Protein Function | Potency, µM (top dose mostly 46.1 µM), without a hit: at the top dose activity, positive = more growth | 0.4% of 270,000 active | AID 2326, 2010; calls by dose curve; also: actives are rising curves; nearly all actives have a fitted effect of over 50% in size
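In this qHTS, NS1 from influenza A is expressed in budding yeast, where it slows growth. Cells are switched from glucose to 2% galactose medium (pH 6.0, -URA), treated with compound, and growth recovery is read at OD600.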
Pf growth 96h: Primary qHTS for delayed death inhibitors of the malarial parasite plastid, 96 hour incubation. P. falciparum luciferase reporter growth, 96 h. Potency, µM (series often up to 28.7 µM), for the others: at the highest dose activity change, negative = inhibition, usual class: inhibitors. 6.9% of 320,000 active; also: % is scaled to controls: 0 for no effect and ±100 for the full control effect
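Cell-based qHTS: luciferase-tagged P. falciparum in erythrocytes (2% hematocrit, 0.05% parasitemia final) incubated with compounds for 96 hours, 37 C, 5% CO2; luciferase detection reagent then added and luminescence measured.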
RE007 growth inh: qHTS Assay for Inhibitors of the HIV-1 protein Vpr; 0.21% of 360,000 active; Potency, µM (doses to about 92.2 µM), for inactives: top-dose activity change, negative = less growth, hits mostly inhibitors; S. pombe RE007 Vpr strain, BacTiter-Glo ATP luminescence, 24 h; active = well fitted falling curve with a large enough effect; inconclusive = small, poorly fitted or top-dose-only effect; inactive = no such curve, though single readings can be large or run the other way; also: % is scaled to controls: 0 for no effect and ±100 for the full control effect; nearly all actives have a fitted effect of over 50% in size
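Fission yeast RE007 carrying one integrated HIV-1 vpr copy, seeded at OD 0.01 in PMG+AL medium with 23 nL pinned compound. Grown 24 h at 30 degrees; viability read by BacTiter-Glo luminescence after 5 min.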
SARS PLP yeast: qHTS of Yeast-based Assay for SARS-CoV PLP; S. cerevisiae expressing SARS-CoV PLpro, growth rescue; Potency, µM (top dose mostly 32.9 µM), for inactives: at the highest dose activity, positive = growth rescue, hits mostly activators; 0.19% of 330,000 active; AID 485353, 2010; calls by dose curve; also: 0% is about no effect; nearly all actives have a fitted effect of over 55% in size
Pf growth 48h: Primary qHTS for delayed death inhibitors of the malarial parasite plastid, 48 hour incubation | 5.9% of 310,000 active | Potency, µM (top dose mostly 28.7 µM), without a hit: at the highest dose activity change, negative = inhibition, actives largely listed as inhibitors | AID 504832, 2011 | P. falciparum luciferase growth in erythrocytes, 48 h; also: % is scaled to controls: 0 for no effect and ±100 for the full control effect
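Luciferase-expressing P. falciparum in infected erythrocytes (2% hematocrit, 0.1% parasitemia final) in RPMI 1640/0.5% Albumax were exposed to compound for 48 hours at 37 C, 5% CO2; growth read as luminescence.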
The depositor's hits bear a star; ? = inconclusive; . = no result given; ! = not active in a repeat; [ ] = dose if it differs, or a comment. Unless noted, calls follow the shape of the dose curve; as a rule, active = well fitted inhibition curve with a large enough effect; inconclusive = small, poorly fitted or top-dose-only effect, or another doubt; inactive = no such curve, though single readings can be large or run the other way. Potency is read from the fitted curve at half-maximal effect.

SMILES	NS1 function inh	Pf growth 96h	RE007 growth inh	SARS PLP yeast	Pf growth 48h
CCN1CCN(Cc2cc(Br)ccc2O)CC1	9.9%	.	27.6%	9.3%	13.1µM*
COc1cccc(-c2nn3c(-c4ccco4)nnc3s2)c1	9.9%	8.28µM*	4.7%[3.69 µM]	0.3%	10.1%
CCN/N=C(\Cc1nc2ccccc2[nH]1)c1ccccc1	0.8%	?	8.7%	1.7%	10.4µM*
O=C(NCC1CCCCC1)c1cc2ccccc2cc1O	-34.4%	1.65µM*	-7.2%	-23.9%	1.31µM*
Cc1cc(NC(=O)CSc2nc3c(c(=O)n2-c2ccccc2)SC(C)C3)no1 (stereo unspecified)	-8.1%	4.15µM*	-13.5%	3.9%	?
CCCCOc1ccc(C(=O)N/N=C/c2ccc(OCCN3CCCCC3)c(OC)c2)cc1	20.9%	11.7µM*	-2.9%	-7.2%	11.7µM*
O=S(=O)(O)O	.	-19.7%	.	.	-11.3%
COc1cc([N+](=O)[O-])ccc1NC(=S)NNC(=O)CCC(=O)Nc1ccccc1Cl	-15.2%	23.4%	2.4%	-1.8%	58.3%
COc1ccc(COCC(O)CN2CCC(CN3C(=O)c4cccc5cccc(c45)C3=O)CC2)cc1OC (stereo unspecified)	3.6%	11.7µM*	6.3%	0.3%	?
Cc1ccc(CNC(=O)CN2C(=O)C3(OCCCO3)c3ccccc32)cc1	-0.4%	10.4µM*	-4.2%	0.3%	-4.2%
CN(CC(=O)Nc1cccc(F)c1)C(=O)/C=C/c1cn(Cc2ccccc2)nc1-c1cccnc1	.	10.4µM*	2.0%	-1.3%	?
COC(=O)c1cn(NC(=O)c2cc(OC)cc(OC)c2)c(=O)c2ccccc12	-5.2%	-23.3%	-7.7%	8.5%	-8.1%
Cc1oc(=O)c(NC(=O)c2ccccc2)cc1C(N)=O	.	?	-4.8%	-0.2%	-0.2%
CN1CCN(c2ccc(NC(=O)Oc3ccccc3)cc2)CC1	-6.8%	?	5.3%	-2.8%	.
Oc1ccc(Br)cc1CN1CCCCCCC1	-8.6%	.	-14.1%	1.2%	1.65µM*
OC(CNC1CCCc2ccccc21)COc1c(Cl)cccc1Cl (stereo unspecified)	-29.4%	3.29µM*	-2.3%	-12.6%	1.85µM*
NS(=O)(=O)c1ccc(CNC(=S)NCc2ccc(F)cc2)cc1	-1.6%	10.4µM*	0.4%	4.8%	36.7%
CC(C)CC(N)c1csc(Nc2ccc(C(F)(F)F)cn2)n1 (stereo unspecified)	.	.	3.5%	.	.
CC(C)C(=O)N1CCN(c2ccccc2NC(=O)c2ccc3c(c2)OCCO3)CC1	.	.	11.9%	.	.
CCCS(=O)(=O)NC(=O)C1(C)CCN(C(=O)c2cc(C)nn2C(C)(C)C)C1 (stereo unspecified)	.	.	-11.4%	.	.
CN(CC(=O)Nc1ccc(F)c(F)c1F)C(=O)CCCSc1nc2ccccc2[nH]1	.	?	-4.7%	-3.8%	?
O=C(Nc1cccc(Cl)c1)Nc1cccc(Cl)c1	4.6%	-16.9%	3.4%	-10.2%	3.7µM*
CCC(Sc1nc2n[nH]c(C)c2c(=N)n1-c1cccc(Cl)c1)C(=O)NCCOC (stereo unspecified)	4.6%	0.0%	3.5%	-7.1%	?
Cc1ccc(C(=O)C2=C(O)C(=O)N(Cc3ccco3)C2c2ccc(N(C)C)cc2)o1 (stereo unspecified)	?	11.7µM*	3.5%	5.0%	?
O=C(Cn1c(=O)n(Cc2ccco2)c(=O)c2c3c(sc21)CCCCC3)c1ccccc1	?	0.0%	-15.9%	0.0%	-11.5%
SMILES	NS1 function inh	Pf growth 96h	RE007 growth inh	SARS PLP yeast	Pf growth 48h
Oc1ccc(F)c2cccnc12	-2.0%	14.7µM*	1.1%	0.1%	?
O=C(O)C[C@H]1OCC=C2CN3CC[C@]45c6ccccc6N[C@@H]4[C@H]1[C@H]2C[C@H]35	-5.8%	.	.	.	.
COc1cccc(CNC(=O)CCl)c1	-0.4%	10.4µM*	-9.5%	24.7%	?
Cc1ccc2[nH]c3c(=O)n(CC(=O)N4CCN(C)CC4)ncc3c2c1	1.0%	7.38µM*	5.9%	.	45.5%
CSc1nnc(C)c(=O)n1COC(=O)c1ccc(S(=O)(=O)N(C)C)cc1	5.6%	?	14.3%	15.5%	16.5%
CCN(CC)CCCOc1ccc(Cl)c(Cl)c1	-2.9%	?	-15.7%	-24.4%	-7.4%
COc1ccc(CCNc2ccc([N+](=O)[O-])cn2)cc1	-10.1%	13.1µM*	31.7%	-11.2%	?
O=C(C[n+]1ccccc1)N/N=C/c1ccc(Cl)c(Cl)c1	0.5%	?	-4.9%	2.8%	8.28µM*
O=C(C1CCCN(c2ncnc3c2nc2n3CCCCC2)C1)N1CCN(c2cccc(Cl)c2)CC1 (stereo unspecified)	-14.5%	?	5.6%	-12.7%	13.1µM*
Cc1ccc(C)c(NC(=O)CCc2ccc(C)o2)c1	1.3%	?	-15.0%	0.3%	6.0%
CC(C)NC(=O)c1onc(CSc2ccc(Cl)cc2)c1C(=O)O	4.0%	83.9%	3.5%	-2.5%	8.0%

Screening results: PubChem BioAssay, National Center for Advancing Translational Sciences (NCATS)
